FLuc modulator = counter-screen for miR-21 project: firefly luciferase inhibitors or activators; 360,000 tested, 6.9% active; purified FLuc, Km substrates, luminescence inhibition; Potency, µM (highest dose often 57.5 µM), without a hit: top-dose activity change, negative = inhibition, actives largely listed as inhibitors;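 further: plate controls were vehicle for no effect and reference inhibitor for full effect; nearly all actives have a fitted effect of over 55% in size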
Target sequence (P08659 whole entry, looked up): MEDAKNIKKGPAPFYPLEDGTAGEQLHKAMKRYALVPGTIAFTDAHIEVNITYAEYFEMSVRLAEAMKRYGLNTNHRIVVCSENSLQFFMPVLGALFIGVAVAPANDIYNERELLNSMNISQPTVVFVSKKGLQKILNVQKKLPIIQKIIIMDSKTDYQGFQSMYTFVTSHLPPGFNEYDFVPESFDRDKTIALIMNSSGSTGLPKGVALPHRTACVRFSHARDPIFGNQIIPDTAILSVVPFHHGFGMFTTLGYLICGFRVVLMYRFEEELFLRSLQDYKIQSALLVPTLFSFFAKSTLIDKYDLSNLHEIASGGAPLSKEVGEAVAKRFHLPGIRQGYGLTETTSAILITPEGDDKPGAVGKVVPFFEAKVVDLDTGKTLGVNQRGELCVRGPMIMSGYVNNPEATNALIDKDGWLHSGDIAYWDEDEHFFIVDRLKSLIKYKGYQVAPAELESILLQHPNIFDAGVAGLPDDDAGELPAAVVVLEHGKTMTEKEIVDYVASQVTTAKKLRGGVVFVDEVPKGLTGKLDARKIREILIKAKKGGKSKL
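Purified P. pyralis luciferase, 10 nM final, with Km-level 10 uM D-luciferin and 10 uM ATP in 50 mM Tris acetate pH 7.5, 10 mM Mg acetate, 0.01% Tween-20, 0.05% BSA; 6-point qHTS titration about 60 µM downward; luminescence read.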
NPC1 prom act = activators of NPC1 promoter; Huh7 NPC1 promoter luciferase reporter, 24 h; Potency, µM (series often up to 9.22 µM), for inactives: top-dose activation, most hits filed as activators; 320,000 tested, 2.4% active; AID 485313; further: % of control where 0% means no effect; nearly all actives have a fitted effect of over 60% in size
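Luminescence read-out of NPC1 promoter-driven luciferase in stably transfected Huh7 cells; compounds delivered in DMSO and left 24 h at 37C, 5% CO2, qHTS titration format.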
SMN2 splice enh = enhancers of SMN2 splice variant expression; HEK293 SMN2-luciferase splicing reporter, luminescence, 30-36 h; Potency, µM (series often up to 46.1 µM), for inactives: at the top dose activity change, positive = activation, hits mostly activators; 210,000 tested, 2.8% active; AID 1458; further: % of control where 0% means no effect; nearly all actives have a fitted effect of over 55% in size
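HEK293 cells carry an SMN2 minigene-luciferase reporter in which exon 7 inclusion puts luciferase in frame. Cells were seeded at 2000 cells/well, attached for 10-12 hours, then exposed to compounds for 30-36 hours at 37C before ONE-Glo luminescence.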
ELG1 genotox = inducers of genotoxicity in HEK293T ELG1-luciferase cells | HEK293T ELG1-luciferase reporter, luminescence, 16 h | Potency, µM (titrated, usually from 46 µM), for inactives: at the top dose activity change, positive = activation, actives largely listed as activators | 330,000 tested, 1.3% active | AID 504466; further: % of control where 0% means no effect; nearly all actives have a fitted effect of over 60% in size
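16 hr compound incubation (37 °C, 5% CO2) of HEK293T cells carrying luciferase-tagged ELG1; luciferase then measured by ONE-Glo luminescence after 30 min at RT.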
Rab9 prom act = activates the Rab9 promoter; 320,000 tested, 2.8% active; Huh7 Rab9 promoter-luciferase reporter, luminescence, 24 h; Potency, µM (top dose mostly 9.22 µM), inactives show at the highest dose activation, negative = inhibition, hits mostly activators; AID 485297; further: % of control where 0% means no effect; nearly all actives have a fitted effect of over 60% in size
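Cells were plated at 1500 per well in reduced-serum medium with 10% FBS and left 2 h. Compound in DMSO was then added for 24 h at 37 °C. Reporter signal was read by luminescence after 10 min with luciferase detection reagent.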
ELG1 repair inh = ELG1-dependent DNA repair inhibition. HEK293T ELG1-luciferase reporter, luminescence, 16 h; DNA damage induced by 5-fluorouridine. Potency, µM (doses to about 46.1 µM), without a hit: at the top dose activity change, negative = inhibition, usual class: inhibitors. 330,000 tested, 2.3% active; further: on the % scale 0 is the no-effect control and ±100 the full control effect; nearly all actives have a fitted effect of over 55% in size
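5-Fluorouridine DNA damage + compound/DMSO, 2,000 cells/well, 16 h, 37 °C/5% CO2. ONE-Glo, 30 min RT, luminescence. Readout = decrease in reporter signal.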
Numbers without * were called inactive; ? = inconclusive; / = no result shown; [ ] = dose if it differs, or a comment. Only some compounds are listed: those with a hit (about 9.2% of all), similar ones and a draw of the others. The call rests on the fitted dose curve; in most records, active means well fitted curve in the direction sought with a large enough effect; inconclusive means small, poorly fitted or top-dose-only effect, or another doubt; inactive means no such curve, though single readings can be large; an effect the other way counts as inactive or inconclusive. Potency means the concentration at half of the fitted maximal effect.

SMILES	FLuc modulator	NPC1 prom act	SMN2 splice enh	ELG1 genotox	Rab9 prom act	ELG1 repair inh
CCOc1ccc(S(=O)(=O)NCCc2sc3nc(-c4ccc(F)cc4)nn3c2C)cc1	5.8%	/	/	/	/	/
CCN(CC)c1ccc(CNCCCSc2nnnn2C)cc1	-0.9%	/	/	/	/	/
Cc1ccc(C(=O)N2c3ccccc3CC2C)o1 (stereo not given)	7.57µM*	2µM*	15.8µM*	?	1µM*	?
CCOC(=O)c1c(NC(=O)CCN2CCOCC2)sc(C)c1-c1ccccc1	2.1%	-0.9%	/	-11.2%	-7.8%	20.6µM*
COc1cc(/C=N/NC(=O)c2cc(-c3ccccc3)nc3ccccc23)ccc1O	10.7µM*	0.3%	/	-5.6%	-3.4%	?
O=C(Nc1cccc(-c2csc(Nc3ccc(Cl)cc3)n2)c1)c1ccccc1	12µM*	-2.8%	/	-13.9%	3.1%	?
COc1cccc2c(=O)c(C(=O)NCc3cccs3)c[nH]c12	9.53µM*	?	?	?	3.55µM*	?
CC(Oc1ccc(Br)cc1)C(=O)Nc1cc(S(=O)(=O)N2CCOCC2)ccc1N1CCCC1 (stereo not given)	7.1%	-11.6%	/	-6.9%	-2.1%	?
O=C(O)c1ccc2nc(-c3ccccc3)sc2c1	2.39µM*	-27.2%	0.1µM*	?	-28.2%	?
O=C(N/N=C/c1ccccc1)c1ccco1	13.5µM*	?	/	?	3.16µM*	?
Cc1cccc(C)c1NC(=O)Cn1cc(S(=O)(=O)Cc2ccc(F)cc2)c2ccccc21	-8.0%	/	/	/	/	/
CCC(=O)N1CCC2(CC1)Oc1ccc(Cl)cc1C(=O)C21CC(c2ccc(Cl)cc2)=NO1 (stereo not given)	-1.5%	-0.1%	/	-5.9%	-8.3%	10.3µM*
Nc1ccc2c(c1)C(=O)c1ccccc1C2=O	13.5µM*	?	15.8µM*	?	3.98µM*	?
CN(C)/C=C/C(=O)c1ccc2noc(-c3ccccc3)c2c1	?	12.4%	/	-8.5%	-2.5%	23.1µM*
CCOc1ccc(C(=O)NCC(=O)NCC(c2ccccc2OC)N2CCCC2)cc1 (stereo not given)	2.3%	6.0%	/	1.0%	0.0%	-0.8%
O=C(Cc1ccccc1[N+](=O)[O-])NCc1ccc(Cl)cc1	16.9µM*	?	20µM*	?	?	?
Cc1cccc(NC(=O)c2cccc(NC3=NC4CS(=O)(=O)CC4S3)c2)c1 (stereo not given)	-6.3%	-3.8%	/	-2.8%	2.0%	?
Clc1ccc(Nc2nc(-c3cccnc3)cs2)cc1	10.7µM*	-0.5%	22.5%	?	5.9%	?
CC1CCN(c2ccc(-c3cccc(NC(=O)c4ccco4)c3)nn2)CC1	0.151µM*	1.26µM*	/	0.517µM*	1µM*	?
CC(=O)Nc1ccc(S(=O)(=O)N2CCC(N3CCN(Cc4ccc(C)cc4)C(=O)C3=O)CC2)cc1	-2.4%	/	/	/	/	/
COc1ccc(NC(=O)CSc2nc(N)c3cc4c(nc3n2)CCCC4)cc1	1.51µM*	18.9%	22.4µM*	13.4%	?	14.7%
Cc1cc(C)c(Nc2ncccc2C(=O)O)c(C)c1	-12.2%	0.2%	/	1.9%	-13.3%	2.6%
COc1cc(CC(=O)Nc2nc(-c3ccccc3)c(C(C)=O)s2)cc(OC)c1OC	-0.4%	-4.5%	/	-10.0%	-9.0%	8.2µM*
CC(C)CCN1C(N(C)C)=NC[C@@H]1C	6.1%	-1.1%	/	0.1%	-3.2%	28.3%
Oc1ccc(N=Nc2n[nH]c(-c3ccc(Br)cc3)n2)cc1	7.57µM*	12.1%	15.8µM*	5.6%	-9.1%	?
C=CCSc1n[nH]c(-c2ccccc2)n1	?	27.8%	16.5%	?	27.9%	?
COc1cc(-c2nc(-c3cccc(C)c3)no2)cc(OC)c1OC	?	7.9%	28.8%	0.7%	5.2%	18.4µM*
O=c1cc(-c2ccccc2)nc2nc(CCc3ccccc3)[nH]n12	?	0.3%	12.4%	-1.4%	1.7%	1.2%
CCCCCn1cc2c(c1-c1ccc(Br)cc1)c(=O)n(C)c(=O)n2C	2.9%	/	3.5%	/	/	/
